In all, about 5,500 compounds went through this assay and about 2,000 (36%) were called active. About 18% were inconclusive and are not listed. Rule as the data show it: active = normalized growth mostly below about 0.91 (no sharp cut-off); inconclusive = no clear call, values can overlap the other calls; inactive = mostly above about 0.92. The list shows a part of the results.
Experiment: chemical genetic growth profiling, strain panel (AID 1159580);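 also: tested at 20 µM; growth read once vehicle control cultures reached saturation at 30 °C; 1 = growth at the plate median or of vehicle wells; lower values mean less growth of the strain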
Conditions: S. cerevisiae deletion strains, growth OD

Measured: normalized growth

CN(C(=O)CCCOc1ccc2[nH]c(=O)ccc2c1)C1CCCCC1
inactive: locus YAL013W, strain DEP1, active compounds read low 1.01 | locus YAL040C, strain CLN3, active compounds read low 0.998 | locus YCL061C, strain MRC1 (second series), active compounds read low 0.998 | locus YDR150W, strain NUM1, active compounds read low 0.99 | locus YDR363W, strain ESC2, active compounds read low 1 | locus YER002W, strain NOP16, active compounds read low 0.989 | locus YMR263W, strain SAP30, active compounds read low 0.989 | locus YMR307W, strain GAS1, active compounds read low 1.01 | locus YNL175C, strain NOP13, active compounds read low 1.01 | locus YNL197C, strain WHI3, active compounds read low 1.02 | locus YNL224C, strain SQS1, active compounds read low 0.989 | locus YOR083W, strain WHI5 (second series), active compounds read low 0.993 | locus YPL055C, strain LGE1, active compounds read low 1 | locus YPL241C, strain CIN2, active compounds read low 0.999

— PubChem BioAssay AID1159580 (chemical genetic matrix, 2015)
